Screen size: about 390,000 compounds; about 17,000 (4.4%) were called active. Another 8% or so got no clear call; they are omitted. Calls follow the shape of the dose curve; as a rule, active = well fitted inhibition curve with a large enough effect; inconclusive = small, poorly fitted or top-dose-only effect; inactive = no such curve, though single readings can be large or run the other way. The list comes from a sample in which actives are over-represented; it also holds similar structures and randomly drawn compounds.
Target: Lysine-specific demethylase 4A (Homo sapiens) (UniProt O75164)
Sequence (O75164 whole entry, looked up, the tested form may be a part): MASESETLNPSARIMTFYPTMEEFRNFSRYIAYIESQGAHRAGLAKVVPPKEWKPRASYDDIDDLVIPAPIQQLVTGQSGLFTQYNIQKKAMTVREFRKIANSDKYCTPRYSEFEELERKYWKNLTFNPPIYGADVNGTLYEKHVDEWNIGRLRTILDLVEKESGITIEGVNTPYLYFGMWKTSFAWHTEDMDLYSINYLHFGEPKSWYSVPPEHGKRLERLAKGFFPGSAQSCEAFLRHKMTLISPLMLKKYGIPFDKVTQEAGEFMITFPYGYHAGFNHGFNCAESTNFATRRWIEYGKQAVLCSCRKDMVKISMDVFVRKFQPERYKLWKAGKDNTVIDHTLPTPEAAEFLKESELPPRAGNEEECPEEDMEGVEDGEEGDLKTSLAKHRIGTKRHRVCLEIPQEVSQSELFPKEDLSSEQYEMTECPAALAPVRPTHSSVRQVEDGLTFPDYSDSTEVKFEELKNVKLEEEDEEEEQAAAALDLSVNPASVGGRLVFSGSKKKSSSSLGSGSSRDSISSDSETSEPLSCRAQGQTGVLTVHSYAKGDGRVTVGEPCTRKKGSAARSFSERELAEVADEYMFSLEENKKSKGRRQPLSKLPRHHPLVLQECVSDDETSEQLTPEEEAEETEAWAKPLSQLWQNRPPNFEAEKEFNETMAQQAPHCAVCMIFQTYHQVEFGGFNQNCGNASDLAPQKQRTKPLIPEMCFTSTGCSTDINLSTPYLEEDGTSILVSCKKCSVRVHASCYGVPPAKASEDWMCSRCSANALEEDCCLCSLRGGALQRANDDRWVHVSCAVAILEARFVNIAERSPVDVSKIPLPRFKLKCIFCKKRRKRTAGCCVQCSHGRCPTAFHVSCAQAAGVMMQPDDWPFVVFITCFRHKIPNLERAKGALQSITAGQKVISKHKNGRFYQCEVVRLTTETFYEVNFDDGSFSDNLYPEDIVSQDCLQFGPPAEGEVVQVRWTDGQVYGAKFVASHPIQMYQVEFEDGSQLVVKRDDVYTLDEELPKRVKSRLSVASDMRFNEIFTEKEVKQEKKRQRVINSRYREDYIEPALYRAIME
Experiment: qHTS Assay for Inhibitors of JMJD2A-Tudor Domain; also: nearly all actives have a fitted effect of over 50% in size
Details: AlphaScreen JMJD2A-Tudor / H3K4me3 peptide binding; series mostly up to 114 µM
% is scaled to controls: 0 for no effect and ±100 for the full control effect; potency is read from the fitted curve at half-maximal effect.

Potency, inactive:
O=S1(=O)CCN(Cc2ccccc2Cl)CC1
O=C(NC(=S)Nc1cc(C(F)(F)F)ccc1N1CCOCC1)c1ccc(-c2cccc(Cl)c2)o1
CCc1cc2c(cc(C(=O)OC)n2Cc2nc(-c3ccc(C)cc3)oc2C)s1
COc1ccc(-c2nnc(SCC(=O)Nc3ccccc3C)o2)cc1OC
Cc1ccccc1NC(=O)Cn1c(=O)n(CC2CCC(C(=O)NCCc3ccccc3)CC2)c(=O)c2ccccc21 (stereo unspecified)
Cc1ccc(Cl)cc1N1CCN(S(=O)(=O)c2cc3[nH]c(=O)c(=O)[nH]c3cc2C)CC1
O=C(Nc1ccc2nc(SCCOc3ccccc3)sc2c1)c1ccco1
CCc1cc(C(=O)c2ccc(OC)cc2)c(NC(=O)CN2CCN(C)CC2)s1
CCOc1ccccc1C(=O)NCc1ccc2c(c1)CCN2C(=O)c1ccc(F)cc1
O=C(COc1ccc(Cl)cc1)Nc1ccc2c(c1)OCO2
Cc1cccc(NC(=O)CSc2nc(-c3ccco3)cc(C(F)(F)F)n2)c1C
Oc1c(C(c2ccccc2Cl)N2CCOCC2)sc2nc(-c3ccco3)nn12 (stereo unspecified)
CC(=O)O[C@H]1c2ccccc2-c2ccccc2[C@@H]1OC(C)=O
CCN(CC)CCC(c1cc(OC)c(OC)c(OC)c1)c1c(OC)cc(OC)c2c(-c3ccccc3)cc(=O)oc12 (stereo unspecified)
COc1ccc(N2CCN(C(=O)c3c(C)oc4nc(C)nc(N5CCCC5)c34)CC2)cc1
COc1cccc(-n2ccn(CC(=O)NCc3ccc(C)cc3)c(=O)c2=O)c1
Cn1c(=O)n(C)c2cc(C(=O)Nc3ccc(Br)cc3)ccc21
Cc1ccc(NC(=O)c2cn3c4c(ccc(Cl)c4c2=O)OC(C)C3)cc1C (stereo unspecified)
O=C(COc1ccc(Cl)cc1)Nc1ccccc1OCc1cc(=O)n2ccccc2n1
CCOc1cccc2cc(-c3cn4c(n3)sc3cc(C)ccc34)c(=O)oc12
COC(=O)C1=C(c2ccccc2)c2ccccc2S(=O)(=O)N1CC(=O)Nc1ccccc1C(F)(F)F
C[C@H](NC(=O)c1ccccc1)C(=O)OCC(=O)c1c[nH]c2ccccc12
CCCOc1cccc(C(=O)Nc2cccc(NC(=O)c3ccc(C(C)(C)C)cc3)c2)c1
O=C(CCS(=O)(=O)c1ccccc1)N(Cc1cccnc1)c1nc2c(F)cccc2s1
COC(=O)c1cc(NC(=O)c2cnc(SC)nc2-c2ccccc2)cc(C(=O)OC)c1
CCOc1cc(CO)ccc1OCC(=O)N1CCCCC1
CCCCc1nn2c(=O)cc(COC(=O)c3ccc(NC(=O)c4ccccc4C)cc3)nc2s1
Brc1nc2ncnc(NCc3ccco3)c2[nH]1
COc1ccc(S(=O)(=O)c2c(Nc3ccc(C)cc3)sc(C(=O)c3ccc(C)cc3)c2N)cc1
Cc1ccc(CNC(=O)CSc2c3c(nc4cc(Cl)ccc24)CCCC3)cc1
Cc1ccc2nc(N3CCN(c4cccc(Cl)c4)CC3)c3nnnn3c2c1
COc1cccc(NC(=O)CN2C(=O)c3ccccc3Sc3ncccc32)c1
CCn1c(CN2CCC(C)CC2)nc2cc(NC(=O)c3ccccc3[N+](=O)[O-])ccc21
CCOC(=O)C1CCCN(C(=O)c2ccc3c(c2)sc2nc(-c4ccc(CC)cc4)cn23)C1 (stereo unspecified)
Cc1ccccc1CN1C[C@@H]2C[C@@H](c3ccc4nsnc4c3)N3CCC[C@@]23C1=O
Cc1ccc(S(=O)(=O)N2CCN(S(=O)(=O)N3CCOCC3)CC2)cc1
Cc1ccccc1CSc1nc(-c2ccccc2)nc2c1Cc1c(CO)cnc(C)c1O2
COc1ccc(-c2cn3c(n2)sc2cc(C(=O)Nc4ccccc4F)ccc23)cc1
O=C(NNC(=O)c1ccc(Cl)nc1)c1ccc(Br)cc1
CCOc1ccccc1C(=O)Nc1ccc2c(c1)N(C)C(=O)c1ccccc1S2
CCCCSc1ncnc2c1sc1nc(N3CCOCC3)c3c(c12)CCCC3
CC(=O)c1ccc(NC(=O)CSc2nnc(NC(=O)Nc3ccccc3)s2)cc1
CC(=O)c1ccc(NC(c2ccc(F)cc2)c2nnc(-c3ccccc3)o2)cc1 (stereo unspecified)
COc1ccc2oc(=O)c(-c3cn4c(n3)sc3cc(OC)ccc34)cc2c1
COc1ccc(-n2c(=O)c3ccccc3n(Cc3ccccc3Cl)c2=O)cc1
COC(=O)CC1Oc2ccccc2-n2cc(-c3ccccc3)nc21 (stereo unspecified)
CCn1c(SCC(=O)Nc2nccs2)nnc1-c1ccncc1
CCc1ccc(CN(Cc2ccco2)C(=O)c2ccccc2Cl)cc1
O=C(Cc1ccc(Cl)cc1)c1ccccc1
CCOc1ccc(NC(=O)c2ncoc2-c2ccco2)cc1
Cc1ccc(OCC(=O)OCc2cc(=O)n3nc(C4CC4)sc3n2)cc1
O=C(NC1CCN(Cc2ccccc2)CC1)c1ccc(Cn2c(=O)c3ccccc3n(Cc3cccc(F)c3)c2=O)cc1
O=C1COc2ccc(S(=O)(=O)Nc3ccc(OC(F)(F)F)cc3)cc2N1
Cc1ccc(N2CCN(C(=O)CCc3c(C)nc4c(c3C)c(=O)n(C)c(=O)n4C)CC2)c(C)c1
COc1ccc(Cl)cc1NC(=O)CSc1nc2ccccc2c2nc(-c3ccccc3)nn12
O=S(=O)(NC1CC1)c1ccc(Cl)cc1
CCOc1cc(/C=N/Nc2cc(C)nc3ccc(C)cc23)ccc1O
CC(=O)Nc1cccc(/C(C)=N/NC(=O)c2c(-c3ccccc3Cl)noc2C)c1
CN(C)C(=O)c1nc2ccc(Cl)cn2c1CN1CCN(c2ncccn2)CC1
COc1ccccc1CNC(=O)CCn1c(=O)c2ccccc2n(CC(=O)Nc2cccc(Cl)c2)c1=O
CC(=O)N1CCc2c(sc(NC(=O)CCS(=O)(=O)c3ccccc3)c2C#N)C1
COc1cccc(-c2nc(S(=O)(=O)c3ccc(C)cc3)c(NCc3ccccc3)o2)c1
Cc1ccccc1Nc1nc(N)nc(CSc2nnc3ccccn23)n1
Cc1onc(C(=O)NN)c1-c1csc(COc2ccccc2)n1
CCC(=O)Nc1nnc(S(=O)(=O)N2CCCc3ccccc32)s1
Cc1ccc(S(=O)(=O)N(CC(=O)Nc2ccc(Cl)cc2Cl)c2ccccc2C)cc1
CCN1CCC(N(Cc2ccc(F)cc2)C(=O)Nc2cc(C)ccc2C)CC1
COc1ccc(NC(=O)C(c2ccccc2)N2Cc3ccccc3C2=O)cc1 (stereo unspecified)
Cc1ccc(NC(=O)C(Cc2ccccc2)NS(=O)(=O)c2ccc3c(c2)oc(=O)n3C)cc1C (stereo unspecified)
O=C(Nc1ccc(S(=O)(=O)N2CCCCC2)cc1)C1CC(=O)N(c2ccc(F)cc2)C1 (stereo unspecified)
O=C(CN1CCN(C/C=C/c2ccccc2)CC1)Nc1ccc(F)cc1F
CC(C)(C)c1ccc(/C=C/C(=O)Nc2ncccn2)cc1
Cc1ccc(CNC(=O)C2(C(F)(F)F)C/C(=C\CCO)CCCO2)o1 (stereo unspecified)
CC(=O)Nc1cc(C(=O)NCc2ccc(F)cc2Cl)ccc1Sc1ccc(Cl)cc1
CCOC(=O)c1c(C)oc2nc(C)nc(Nc3ccc(CC)cc3)c12
Cc1ccc2nc(/C(C#N)=C/c3ccc(-c4ccc(C(=O)OC(C)C)cc4)o3)[nH]c2c1
Cc1ccc(OCCCC(=O)Nc2ccc(N3CCOCC3)cc2)cc1
N#C/C(=C/c1ccc(N2CCOCC2)o1)C(=O)N1CCOCC1
COC(=O)c1ccccc1NC(=O)c1cnn(-c2ccc(F)cc2)c1-n1cccc1

Potency, active:
Cc1cc(C)n(CC(O)COc2ccc(C(C)(C)C)cc2)n1 (stereo unspecified) 79.4 µM
CCc1ccc(Nc2n[n+](-c3ccccc3)c(-c3cccc(Cl)c3Cl)s2)cc1 56.2 µM
CCOC(=O)C1Sc2[nH]c(=O)sc2C(c2ccc(Cl)cc2)C1C(=O)OCC (stereo unspecified) 50.1 µM
COc1cccc(C(=O)OCc2cc(=O)oc3c(C)c(C)ccc23)c1OC 79.4 µM
Clc1ccc(CN2CCCCCC2)cc1Cl 3.98 µM
CCCCOc1ccc(N(CC(=O)NCC2CCCO2)C(=O)CCC(=O)Nc2cc(C)ccn2)cc1 (stereo unspecified) 70.8 µM
O=[N+]([O-])c1ccccc1/C=N/n1c(COc2ccccc2)n[nH]c1=S 50.1 µM
O=C(Nc1nnc(S(=O)(=O)N2CCCc3ccccc32)s1)c1cccc(F)c1 50.1 µM
OCCn1c(-c2ccccc2)csc1=Nc1ccccc1 56.2 µM
Cc1ccccc1C(=O)Nc1ccc(N2CCCCCC2)cc1 14.1 µM
COc1ccc(-c2nn(-c3ccccc3)cc2/C=C2/SC(=S)N(CCCC(=O)O)C2=O)c(C)c1 44.7 µM
Cc1cc(OCCCN2CCN(Cc3ccccc3)CC2)ccc1[N+](=O)[O-] 10 µM
CCOc1cccc(/C=N/N2C(=O)CSC2=S)c1O 20 µM
COc1cc(CN2CCC(C(N)=O)CC2)ccc1OCc1ccccc1 50.1 µM
CCOc1ccc(N(C)Cc2cc(=O)oc3ccc(OC)cc23)cc1 14.1 µM
COCCCn1c(Cc2csc(Nc3cccc(Cl)c3)n2)nnc1SCC(=O)OC1CCCCC1 44.7 µM
C#CCOCCOCCOCCNc1nc(N2CCN(C(=O)[C@H](Cc3ccc(O)cc3)n3cc(C(N)CC(C)C)nn3)CC2)nc(N2CCN(C(=O)[C@H](CCC(=O)O)n3cc(C(N)[C@H](C)CC)nn3)CC2)n1 (stereo partly specified) 44.7 µM
CC1CCCC(C)N1C(=O)CN1CCN(c2nc(-c3ccc(F)cc3)cs2)CC1 (stereo unspecified) 79.4 µM
CC1=NOC(=O)/C1=C\c1ccccc1 25.1 µM
CN(C)c1ccc(CSc2ccccc2)cc1 20 µM
Cc1ccc(N2CCN(c3ccc(C)cc3)C2c2ccccn2)cc1 25.1 µM

Activity change, negative = inhibition, inactive:
Cc1cc(C)n2ncc(C(=O)Nc3cccc(C#N)c3)c2n1 -24.1% [at 28.6 µM]
